Records with an inconclusive call do not appear. Values without a mark were called inactive. Calls of active or inactive are those of the source. The call rests on the fitted dose curve; in most records, active means well fitted cell-killing curve with a large enough effect in the repeat runs; inconclusive means weak or mixed curves, or effect the other way; inactive means flat fitted curve, though single readings scatter.
Assay: cAMP Responsive Elements (CRE) small molecule agonists, cell-based qHTS assay: qHTS cell viability counter screen (AID 2060914);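 further: viability read after 3 h of compound exposure; nearly all actives have a fitted effect of over 50% in size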
Conditions: CRE-bla HEK293T viability, CellTiter-Glo luminescence, 5 h; series mostly up to 92.4 µM; activity change, negative = cytotoxicity: at the top concentration
Description: National Center for Advancing Translational Sciences [NCATS]
Division of Preclinical Innovation [DPI]
U.S. Environmental Protection Agency [EPA]
National Institutes of Environmental Health Sciences [NIEHS]
National Toxicology Program [NTP]
U.S. Food and Drug Administration [FDA]
CREB (cyclic-AMP Responsive Element Binding Protein) is a cellular transcription factor. It binds to certain DNA sequences called cAMP Responsive Elements (CRE) and regulates the transcription of the genes. […] This cell line can be used to find agonists/antagonists of the cyclic AMP signaling pathway. The activation of the report gene under culture conditions can be detected by fluorescence intensity. This cell line has been used to screen the Tox21 10K compound library to identify agonists that induce oxidative stress. The cytotoxicity of the Tox21 compound library against the CRE-bla cell line was tested in parallel by measuring the cell viability using CellTiter-Glo assay (Promega, Madison, WI) in the same wells.
Tox21 Assay Protocol Summary:
CRE-bla Hek 293T cells were suspended in assay medium (DMEM containing 10% dialyzed FBS, 0.1 mM NEAA, 1 mM sodium pyruvate and 25 mM HEPES) and dispensed at 2,000 cells/5 uL /well into 1536-well black wall/clear bottom plates using a Multidrop Combi (ThermoFisher Scientific, Waltham, MA) dispenser. After the assay plates were incubated at 37 C/5% CO2 for 18 hrs, 23 nL of compounds dissolved in DMSO, positive controls or DMSO only was transferred to the assay plate by a pintool workstation (Kalypsys, San Diego, CA). After the plates were incubated at 37 C/5% CO2 for 3 hrs, 1 uL of LiveBLAzer B/G FRET substrate (Invitrogen, Carlsbad, CA) was added to each well using Bioraptr Flying Reagent Dispenser (FRD, Aurora Discovery, San Diego, CA). The plates were incubated at room temperature for 2 h, then fluorescence intensities were measured using an Envision plate reader (PerkinElmer, Shelton, CT) at Excitation 405nm, Emission 460nm and 530nm. The % activity was determined from the ratio of 460nm/530nm. For cell viability readout that measures cytotoxicity, 4 uL /well of CellTiter-Glo reagent was added into the assay plates using Bioraptr FRD. After 30 min incubation at room temperature, the luminescence intensity in the assay plates was measured using a ViewLux (PerkinElmer, Shelton, CT) plate reader.
On the % scale 0 is the no-effect control and ±100 the full control effect.

SMILES | activity change, negative = cytotoxicity | Potency
CC(C)(C)NCC(O)c1cc(O)cc(O)c1 (stereo not given) | -4.44% [at 42.5 µM] | –
Cc1c(N(C)CS(=O)(=O)O)c(=O)n(-c2ccccc2)n1C | – | inactive
CC(C)OC(=O)COc1ccc(Cl)cc1Cl | – | inactive
OCCOc1ccc(OCCO)cc1 | -8.76% | –
O=C(c1ccccc1)c1ccc(Cl)cc1 | -21.6% | –
Cc1ccc(N=Nc2c(O)ccc3ccccc23)c(C)c1 | 0.205% [at 42.5 µM] | –
CCCCCCCCCCOCC(O)CN (stereo not given) | 2.96% [at 42.5 µM] | –
CCCCOCCOCCOCCCC | -4.48% | –
CC(C)Oc1ccc2c(=O)c(-c3ccccc3)coc2c1 | – | inactive
O=C(OCC1CCC2OC2C1)C1CCC2OC2C1 (stereo not given) | – | inactive
C=C/C(C)=C/C/C=C(\C)CCC=C(C)C | 3.37% | –
CC(=O)CC(C)C | -1.31% | –
NS(=O)(=O)c1cc2c(cc1C(F)(F)F)NC(Cc1ccccc1)NS2(=O)=O (stereo not given) | 8.03% [at 42.5 µM] | –
Nc1ccc(Oc2ccc(Cl)cc2)cc1 | 2.43% | –
CCC(C)C(C)=O (stereo not given) | 9.79% | –
O=C1NC(=O)c2cccc3cccc1c23 | 0.528% | –
CC1=C(/C=C/C(C)=C/C=C/C(C)=C\C=O)C(C)(C)CCC1 | 9.58% | –
CCOC(=O)C1=C(C)NC(C)=C(C(=O)OCC)C1c1ccccc1/C=C/C(=O)OC(C)(C)C | 2.9% [at 42.5 µM] | –
CN(Cc1ccc(C(C)(C)C)cc1)Cc1cccc2ccccc12 | -22.6% [at 42.5 µM] | –
c1ccc(-c2nc[nH]c2-c2ccccc2)cc1 | 2.61% [at 42.5 µM] | –

SMILES | activity change, negative = cytotoxicity | Potency
CCOC(=O)[C@H](CCc1ccccc1)N[C@@H](C)C(=O)N1Cc2cc(OC)c(OC)cc2C[C@H]1C(=O)O | -2.11% [at 42.5 µM] | –
C[C@]12CC[C@@H]3c4ccc(O)cc4CC[C@H]3[C@@H]1CC[C@@H]2O | – | inactive
C=COCCOCCOC=C | -11.4% | –
CCCCCCCCCCC | 8.78% | –
NC(=O)Nc1ccc(Cl)cc1 | -1.23% | –
Cc1c(C)n(Cc2ccccc2)c2ccc(C(=O)OCCN(C)C)cc12 | -6.46% [at 42.5 µM] | –
O=C(O)CC(C(=O)O)C(CC(=O)O)C(=O)O (stereo not given) | -0.0474% | –
COc1cc(-c2ccc(=O)[nH]n2)ccc1OC(F)F | -14.4% [at 42.5 µM] | –
CC(=O)N(CC(O)CO)c1c(I)c(C(=O)NCCO)c(I)c(C(=O)NCC(O)CO)c1I (stereo not given) | -7.59% [at 42.5 µM] | –
O=C(O)Cc1ccccc1Oc1ccc(Cl)cc1Cl | 8.37% [at 42.5 µM] | –
CC(C)(C)C1CCC(=O)CC1 | -3.36% | –
[Cl][Au]([Cl])[Cl] | 1.36% | –
COC(=O)CC(C)CCC=C(C)C (stereo not given) | -0.545% | –
CC(=O)OCC(C)C | 16.1% | –
Cc1cc(O)c(Cl)c(C)c1Cl | -1.61% | –
COC(=O)Nc1nc2ccc(Sc3ccccc3)cc2[nH]1 | – | inactive
CCc1ccc(C=O)cc1 | -5.75% | –
Brc1ccc(Oc2ccc(Br)cc2)cc1 | – | inactive
Cc1nccn1CC1CCc2c(c3ccccc3n2C)C1=O (stereo not given) | -0.0494% [at 42.5 µM] | –
CCOc1ccc2[nH]cc(C(=O)NCc3ccccc3)c(=O)c2n1 | -2.82% | –
